Results from PubChem BioAssay (EPA / NIEHS).
Where “and” joins values, the source holds several entries; their conditions need not be identical. Identical values can stand only once. Results filed as inconclusive are left out. More than one record can exist for a structure, and the calls need not agree. Calls of active or inactive are those of the source. How the source made its calls: active means hit-call score of the fitted dose curve at least 0.9, where 1 is the maximum; inconclusive means response in the unintended direction; inactive means score below 0.9.

assay: ATG_XTT_Cytotoxicity: Cytotoxicity Assessment in the Attagene TRANS-FACTORIAL HepG2 Assay (AID 2283584);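 on AC50: cells exposed to compound for 24 h before reading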
Description: ATG_XTT_Cytotoxicity is a cell-based, single-readout assay that uses HepG2, a human liver cell line, with measurements taken at 24 hours after chemical dosing in a 24-well plate.ATG_XTT_Cytotoxicity is one of one assay component(s) measured or calculated from the ATG_XTT_Cytotoxicity assay. It is designed to make measurements of cell number, a form of viability reporter, as detected with […] signals by XTT cytotoxicity assay technology.Data from the assay component ATG_XTT_Cytotoxicity was analyzed into 1 assay endpoint. This assay endpoint, ATG_XTT_Cytotoxicity, was analyzed in the positive analysis fitting direction relative to DMSO as the negative control and baseline of activity. Using a type of viability reporter, loss-of-signal activity can be used to understand changes in the viability. Furthermore, this assay endpoint can be referred to as a primary readout, because the performed assay has only produced 1 assay endpoint. To generalize the intended target to other relatable targets, this assay endpoint is annotated to the cell cycle intended target family, where the subfamily is cytotoxicity.
Human liver HepG2 cells are transiently transfected with multiple reporter transcription units (MRTUs) in 6-well plates using FuGene 6 reagent (Roche; 3 ml FuGene/1 mg DNA). The MRTU constructs are regulated by a cis-regulating element (promoter). […] A major difference between the CIS and TRANS system is that in CIS activities of endogenous TFs are measured, whereas the TRANS assay evaluates changes in activities of exogenous, chimeric NR-Gal4 proteins. […] At the end of 24 hour incubation, total RNA was isolated using TriZol reagent (Invitrogen). The isolated RNA is then reverse-transcribed using oligo(dT) primer and Mo-MLV reverse transcriptase (Invitrogen) with DNAse I (Ambion) treatment for 30 min. The one-tenth of the produced cDNA was amplified by PCR using Taq DNA polymerase (Invitrogen) and two reporter sequence-specific primers. The PCR products were fluorescently labeled by primer extension with 6-arboxyfluorescein (6-FAM) 5'-labeled reporter sequence-specific primer (2 min at 95 C, 20 s at 68 C and 10 min at 72 C) and these products were digested with 5U of HpaI (New England Biolabs) for 2h at 37 C. The fragments were purified using Qiaquick PCR columns (Qiagen), analyzed on an ABI 3130xL genetic analyzer (Applied Biosystems) with peak positions identified by using a set of X-rhodamine (ROX)-labeled MapMarker1000 molecular weight standards (BioVentures). The raw capillary electrophoresis data was processed using Attagraph software (Attagene).

| SMILES | outcome | AC50 |
| --- | --- | --- |
| NC(N)=NC(N)=NCCc1ccccc1 | inactive |  |
| CC(=O)OCC=C(C)CCC=C(C)CCC=C(C)C | inactive |  |
| CCCCCCCOC(C)=O | inactive |  |
| CCNC(=S)NCC | inactive |  |
| CCC(=O)OC/C=C(\C)CCC=C(C)C | inactive |  |
| CCCCOCCOCCOCCO | inactive |  |
| C[C@]12CC[C@@H]3c4ccc(O)cc4CC[C@H]3[C@@H]1CC[C@@H]2O | inactive |  |
| CC(C)N(c1ccccc1)C(C)C | inactive |  |
| Cc1cc(O)c2c(c1)C(=O)c1cc(O)cc(O)c1C2=O | inactive |  |
| CC(=O)c1ccc(C)cc1 | inactive |  |
| CC/C=C\CCOC(=O)C(C)C | inactive |  |
| [Na+] | inactive |  |
| CCCCN(CCO)CCO | inactive |  |
| C=C1CC/C=C(\C)CC[C@@H]2[C@@H]1CC2(C)C | inactive |  |
| CC(C)OB(OC(C)C)OC(C)C | inactive |  |
| CCC(CC)CO | inactive |  |
| CC1(C)CC(N)CC(C)(CN)C1 (stereo not given) | inactive |  |
| CC/C=C\CCOC(C)OCC (stereo not given) | inactive |  |
| COc1ccccc1NC(=O)CC(C)=O | inactive |  |
| CCCCCC1C(=O)CCC1CC(=O)OC (stereo not given) | inactive |  |

| SMILES | outcome | AC50 |
| --- | --- | --- |
| Nc1ccn([C@H]2CC[C@@H](CO)O2)c(=O)n1 | inactive |  |
| C=CC(=O)OCCCCCC | inactive |  |
| OCCN1CCOCC1 | inactive |  |
| Nc1cc([N+](=O)[O-])ccc1C(=O)O | inactive |  |
| CCn1cc(C(=O)O)c(=O)c2ccc(C)nc21 | inactive |  |
| CCCc1ccc(O)cc1 | inactive |  |
| CCCC1CCC(=O)CC1 | inactive |  |
| O=C1OCc2ccccc21 | inactive |  |
| CCCO[Si](OCCC)(OCCC)OCCC | inactive |  |
| CCOC(=O)CC1(C)OCC(C)O1 (stereo not given) | inactive |  |
| CC(C)COC(=O)c1ccccc1O | inactive |  |
| CC(O)CNCC(C)O (stereo not given) | inactive |  |
| CCCCCCCCCO | inactive |  |
| O=C(c1ccc(OCCN2CCCCC2)cc1)c1c(-c2ccc(O)cc2)sc2cc(O)ccc12 | inactive | 28.3 µM (active) and 28.6 µM (active) and 34.3 µM (active) |
| CC1(C)[C@H](C=C(Cl)Cl)[C@H]1C(=O)OCc1cccc(Oc2ccccc2)c1 | inactive |  |
| C=C/C(C)=C/C/C=C(\C)CCC=C(C)C | inactive |  |
| CCC(=O)OCC=Cc1ccccc1 | inactive |  |
| CCC(C)C1CCCCC1=O (stereo not given) | inactive |  |
| CC(C)(O)CCc1ccccc1 | inactive |  |
